# Assay outcomes as filed in PubChem.
# Rows were chosen to be rich in hits. Some 19% of all compounds tested hit in one or more screens of this group.
# HT1080 IDH1KD tx: kills HT-1080 cells with IDH1 knockdown | HT-1080 IDH1 knockdown viability, ATP luminescence, 48 h | Potency, µM (titrated, usually from 46.1 µM), inactives show top-dose activity, negative = toxicity, hits mostly cytotoxic | hit rate 2% among 360,000 | AID 686971;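 also: potency is read from the fitted curve at half-maximal effect; 0% = DMSO wells and -100% = cell-free medium wells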
#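 Assay cells: HT-1080 with IDH1 knockdown, 750 per well, RPMI/5% FBS. Exposure: 48 h at 37 °C following 2 h pre-incubation. Read: CellTiter-Glo luminescence; fitted concentration-response, curve class assigned.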
# TDP1 cell CPT: DT40-hTDP1 cell growth loss with CPT. Potency, µM (highest dose often 46.2 µM), for inactives: at the top dose activity change, negative = growth inhibition, hits mostly inhibitors. hit rate 12% among 420,000. chicken DT40 Tdp1-/-;hTDP1 cells + 20 nM CPT, ATP luminescence, 48 h. AID 686979; also: potency is read from the fitted curve at half-maximal effect; nearly all actives have a fitted effect of over 55% in size
#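 Chicken DT40 Tdp1-/- cells complemented with human TDP1, 400 cells/well, exposed to compounds plus 20 nM camptothecin for at least 48 h at 37 C; viability read as ATP content by CellTiter-Glo luminescence.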
# HT1080NT lethal: kills 2HG-producing HT-1080-NT fibrosarcoma cells; HT-1080-NT fibrosarcoma viability, CellTiter-Glo ATP luminescence, 48 h; Potency, µM (doses to about 46.1 µM), inactives show top-dose activity, negative = less viability, most hits filed as cytotoxic; hit rate 1.6% among 360,000; AID 686970;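 also: NT is the 2HG producing partner of a matched IDH1 knockdown line; potency is read from the fitted curve at half-maximal effect; 0% = DMSO-treated cells and -100% = media-only wells without cells; nearly all actives have a fitted effect of over 55% in size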
#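 Fibrosarcoma NT cells, 750 per well in 5% FBS RPMI, were exposed to compound for 48 hours. Viability: CellTiter-Glo luminescence.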
# IL-1B inflam inh: blocks inflammasome-driven IL-1 beta release; AID 743279; activity change, % at 57.5 µM; THP-1 LPS/ATP IL-1B secretion, AlphaLISA, 16 h; active compounds read low; hit rate 4.7% among 360,000; in the data active = activity change below about -50%; inconclusive = mostly about -30% to -49%
#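 THP-1 cells pretreated 1 hr with compounds (up to 57.5 uM final), then stimulated with LPS (250 ng/mL final) plus ATP (1.25 mM final); secreted IL-1B measured by AlphaLISA after 16 hr, decreased signal indicating inhibition.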
# DT40 TDP1 no CPT: qHTS for Inhibitors of human tyrosyl-DNA phosphodiesterase 1 (TDP1): qHTS in cells in absence of CPT. hit rate 15% among 420,000. AID 686978, 2013. Potency, µM (titrated, usually from 46.2 µM), for inactives: at the highest dose activity change, negative = growth inhibition, usual class: inhibitors. DT40 Tdp1-/- hTDP1 cells, no CPT, ATP luminescence, 48 h; also: potency is read from the fitted curve at half-maximal effect; nearly all actives have a fitted effect of over 55% in size
#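 Luminescent ATP content (CellTiter-Glo) served as the growth readout. Knockout chicken DT40 cells expressing human TDP1 were exposed to compounds without camptothecin for a minimum 48 hr at 37 °C.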
# uPA surface inh: blocks generation of uPA at the cell surface; hit rate 0.31% among 330,000; Potency, µM (titrated, usually from 38.3 µM), for inactives: top-dose activity change, negative = inhibition, most hits filed as inhibitors; cell surface uPA generation assay, qHTS; active = well fitted inhibition curve with a large enough effect; inconclusive = small, poorly fitted or top-dose-only effect; inactive = no such curve, though single readings can be large or run the other way; tested in mouse RAW 264.7 cells; also: potency is read from the fitted curve at half-maximal effect; nearly all actives have a fitted effect of over 55% in size
# Starred values were filed as active, the others as inactive; i = inactive; ? = inconclusive; . = not tested or not shown; ! = repeats disagree. Unless noted, calls follow the shape of the dose curve; as a rule, active = well fitted curve in the direction sought with a large enough effect; inconclusive = small, poorly fitted or top-dose-only effect, or another doubt; inactive = no such curve, though single readings can be large; an effect the other way counts as inactive or inconclusive. Unless noted, % is scaled to controls: 0 for no effect and ±100 for the full control effect.
SMILES,HT1080 IDH1KD tx,TDP1 cell CPT,HT1080NT lethal,IL-1B inflam inh,DT40 TDP1 no CPT,uPA surface inh
COc1cc2ncnc(NCCc3ccccc3)c2cc1OC,5.4%,13µM*,10.0%,0.0,9.2µM*,?
O=C(Nc1ccccc1N1CCOCC1)c1cc2ccccc2o1,11.7%,16.4µM*,-0.5%,3.4,-25.9%,1.2%
Cc1cc(C)c(Cn2c(=O)n(CCCCC(=O)NCc3ccccc3Cl)c(=O)c3ccccc32)c(C)c1,.,-6.6%,.,.,-3.7%,.
N#CC1=C(c2ccccc2)/C(=C/c2ccccc2)OC1=O,0.7%,23.1µM*,10.4%,-104.4*,18.4µM*,-7.2%
Cc1ccc(S(=O)(=O)Nc2ccc3c(c2)C(=O)c2ccccc2-3)cc1,?,?,?,28.7,?,.
CC(=O)OC[C@@H]1CN(Cc2ccccc2)C[C@H](n2cnc3c(N4CCN(c5ccccc5)CC4)ncnc32)O1,-24.9%,16.4µM*,-2.2%,10.2,18.4µM*,.
Cc1ccc(C(=O)Nc2cc3cc(Cl)ccc3oc2=O)cc1,.,1.16µM*,.,.,1.46µM*,.
COc1cc2ccc(=O)oc2c(CC=C(C)C)c1OC,0.4%,-24.7%,0.0%,-12.4,-20.1%,4.5%
Cc1cnc(NC(=O)c2cccc(S(=O)(=O)N3CC(C)OC(C)C3)c2)s1 (centres undefined),-1.2%,?,-15.1%,51.0,?,-16.8%
COc1cc(/C=C(/C#N)c2ccc(F)cc2)ccc1Oc1ccc([N+](=O)[O-])cn1,?,2.91µM*,1.2%,-54.5*,3.66µM*,-0.6%
COc1ccc(-c2nc(CN3CCN(c4cc(C)nc(C)c4)CC3)c(C)o2)c2ccccc12,14.6µM*,-104.4%,13µM*,-105.3*,?,-6.1%
Cc1cc2c(cc1C)N[C@]1(C[C@H]3CCCC(=O)N4CC[C@@H](C1)[C@@H]34)C(=NC1CCCCC1)N2,.,-29.0%,.,.,-24.8%,.
O=[N+]([O-])c1ccccc1Nc1cccnc1,-3.4%,-21.0%,-18.9%,-28.0,?,-12.7%
CN1CCN(C(=O)c2ccc(-c3ccc(F)c(F)c3)c3ccoc23)CC1,-25.6%,16.4µM*,-25.2%,5.9,16.4µM*,.
Fc1ccc(Nc2nc3nonc3nc2Nc2cccc(C(F)(F)F)c2)cc1,.,0.326µM*,.,.,0.164µM*,.
C=C(C)CN=CC1(C)CCC(C)=CO1 (centres undefined),13.1%,16.4µM*,2.7%,-1.0,18.4µM*,-1.5%
CCC(C)Nc1cc(C)c(C#N)c2nc3ccccc3n12 (centres undefined),-22.0%,-21.3%,-11.6%,15.5,?,-2.1%
Cc1cc([N+](=O)[O-])ccc1NCc1ccc2c(c1)OCCO2,-17.9%,-30.0%,-27.4%,-51.2*,-27.2%,1.5%
CN(C)c1ncc2nc(-c3cc(F)cc(F)c3)c(=O)n(-c3ccccc3)c2n1,.,9.3%,.,.,11.9%,.
CCOc1ccc(-c2nnc(N3CCOCC3)c3ccccc23)cc1,-1.0%,?,-10.4%,-18.3,-24.6%,2.3%
O=C(NCCC1=CCCCC1)C(=O)NCC1OCCCN1S(=O)(=O)c1ccccc1 (centres undefined),2.6%,-25.3%,3.0%,13.2,?,1.4%
Cc1ccc(CN2CCN(/N=C/c3ccc(C(=O)O)cc3)CC2)cc1,4.8%,-15.8%,-1.5%,0.9,-14.0%,2.4%
O=C(c1cc2ccccc2o1)N1CCOCC1,-1.8%,1.0%,1.1%,-16.1,8.1%,-4.3%
COC(C(=O)C(O)C(C)O)C1Cc2cc3cc(OC4CC(OC5CC(O)C(O)C(C)O5)C(O)C(C)O4)c(C)c(O)c3c(O)c2C(=O)C1OC1CC(OC2CC(OC3CC(O)C(OC)C(C)O3)C(O)C(C)O2)C(O)C(C)O1 (centres undefined),0.0103µM*,0.103µM*,?,-88.7*,0.146µM*,-14.2%
CN(C)c1ccc(CNC(=O)c2cc(S(=O)(=O)N3CCOCC3)cn2C)cc1,1.0%,2.5%,25.0%,-5.0,-27.5%,4.1%
SMILES,HT1080 IDH1KD tx,TDP1 cell CPT,HT1080NT lethal,IL-1B inflam inh,DT40 TDP1 no CPT,uPA surface inh
Cc1ccc(NC(=O)c2c(C)oc3ccc(O)c(CN4CCN(Cc5ccccc5)CC4)c23)cc1,.,20.6µM*,.,.,-85.7%,.
CCOC(=O)c1cccc(NC(=O)CCS(=O)(=O)c2ccc3c(c2)CC(=O)N3C)c1,.,-24.8%,.,.,-2.3%,.
CCOC(=O)c1ccc(CN(Cc2ccc(OC)cc2)S(=O)(=O)c2cccc(C(F)(F)F)c2)cc1,.,-20.0%,.,.,-26.9%,.
CCCCN1C(=O)C(=O)NC[C@@H]1Cc1ccc(O)cc1,21.1%,-1.1%,22.2%,18.5,-4.6%,.
COc1ccc(C2/C=C\CC(OCc3ccccc3)CC(=O)N2Cc2cccc(F)c2)cc1 (centres undefined),?,18.4µM*,-29.2%,-18.3,20.6µM*,-22.8%
COC(=O)[C@@]12C[C@@H](CC(=O)N3CCC(c4ccccc4)CC3)C(=O)N(Cc3ccc4c(c3)OCO4)C1=CCC(C)(C)C2,-2.6%,?,-26.7%,-28.1,?,.
Cc1ccc(NS(=O)(=O)c2ccc3c(c2)C(C(C)C)C(=O)N3)cc1C (centres undefined),.,?,.,.,29.1µM*,.
CC(=O)Nc1cccc(-c2cc(C)c3cc4c(cc3n2)OCO4)c1,-13.6%,4.5%,-24.9%,-50.9*,?,-4.4%
COCc1cc(=O)[nH]c(N2CCN(Cc3ccc4c(c3)OCO4)CC2)n1,3.8%,-3.2%,0.3%,3.9,-11.1%,8.8%
COc1cc2c(cc1OC)/C(=C/C(=O)c1ccccc1F)NCC2,-2.2%,1.5%,-0.5%,-24.2,-22.4%,-3.3%
COc1ccc(OC)c(NC(=O)c2cc(C3CC3)nc3c2c(C)nn3-c2ccc(C)cc2)c1,.,25.9µM*,.,.,?,.
CCn1cc(CN2CCC(C(=O)Nc3ccc(Oc4ccccc4F)cc3)CC2)c(C)n1,?,?,-13.0%,i,25.9µM*,-7.4%
COc1ccc2c(c1)OCC(Cc1ccc(OC)c(OC)c1)C2=O (centres undefined),.,?,.,.,13µM*,.
O=C(Nc1ccccc1O)c1ccc(NS(=O)(=O)c2cccc3cccnc23)cc1,?,4.11µM*,-26.0%,32.0,7.31µM*,7.08µM*
CC1CC(C)CN(CCOc2ccc(Cl)cc2Cl)C1 (centres undefined),-4.0%,?,0.7%,-67.9*,?,0.2%
CC1CCN(C(=O)C(C)OC(=O)c2ccc(S(C)(=O)=O)c([N+](=O)[O-])c2)CC1 (centres undefined),.,0.891µM*,.,.,2.24µM*,.
Cc1nc(N/N=C/c2cccc(F)c2)cc(N2CCOCC2)n1,-1.4%,?,-0.8%,-96.7*,?,15.6%
COc1ccc(N(CC(=O)Nc2cccc(C(C)=O)c2)S(=O)(=O)c2ccccc2)c(OC)c1,.,7.31µM*,.,.,6.51µM*,.
